An excerpt weighted towards active compounds, which were near 12% of everything screened.
Pf growth 96h = P. falciparum growth inhibition at 96 hour, primary screen for plastid delayed-death inhibitors; AID 504834; Potency, µM (doses to about 28.7 µM), without a hit: at the highest dose activity change, negative = inhibition, hits mostly inhibitors; P. falciparum luciferase reporter growth, 96 h; hit rate 6.9% among 320,000; also: % is scaled to controls: 0 for no effect and ±100 for the full control effect
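Two-generation exposure (96 h) targets delayed-death phenotype. Reporter parasites carrying integrated firefly luciferase, in red cells at 2% hematocrit and 0.05% parasitemia final, kept at 37 C, 5% CO2; luminescence loss indicates inhibition.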
Pf growth 48h = P. falciparum growth inhibition at 48 hours (one generation); P. falciparum luciferase growth in erythrocytes, 48 h; Potency, µM (titrated, usually from 28.7 µM), for inactives: top-dose activity change, negative = inhibition, most hits filed as inhibitors; hit rate 5.9% among 310,000; also: % is scaled to controls: 0 for no effect and ±100 for the full control effect
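Firefly luciferase activity from engineered P. falciparum reports growth; inhibitors lower the luminescent signal. Cultures contained 2% hematocrit erythrocytes at 0.1% final parasitemia.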
Sm TGR inh = blocks Schistosoma mansoni thioredoxin glutathione reductase; AID 485364; Potency, µM (series often up to 114 µM), for inactives: at the top dose activity change, negative = inhibition, usual class: inhibitors; purified TGR, DTNB reduction, TNB absorbance 405 nm; Q962Y6; hit rate 3% among 360,000; also: % is scaled to controls: 0 for no effect and ±100 for the full control effect; nearly all actives have a fitted effect of over 60% in size
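First, TGR (20 nM dispensed) and NADPH were mixed with compound. Second, a 15 min room-temperature incubation followed. Third, further NADPH and then DTNB were added to start the reaction. Finally, TNB absorbance was monitored kinetically.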
SARS PLP yeast = SARS-CoV PLP inhibition in yeast; S. cerevisiae expressing SARS-CoV PLpro, growth rescue; Potency, µM (highest dose often 32.9 µM), inactives show top-dose activity, positive = growth rescue, most hits filed as activators; hit rate 0.19% among 330,000; AID 485353; calls by dose curve; also: 0% is about no effect; nearly all actives have a fitted effect of over 55% in size
Starred values were filed as active, the others as inactive; ? = inconclusive; · = no result given. Unless noted, calls follow the shape of the dose curve; as a rule, active = well fitted curve in the direction sought with a large enough effect; inconclusive = small, poorly fitted or top-dose-only effect, or another doubt; inactive = no such curve, though single readings can be large; an effect the other way counts as inactive or inconclusive. Potency is read from the fitted curve at half-maximal effect.

SMILES	Pf growth 96h	Pf growth 48h	Sm TGR inh	SARS PLP yeast
O=c1c2c3c(sc2nnn1Cc1ccc(F)cc1)CCCC3	·	·	6%	·
CC1CN(C(=O)c2cc3cc(Br)ccc3[nH]2)CC(C)O1 (stereo not drawn)	?	12µM*	-34%	-2%
COc1ccc(S(=O)(=O)N(CCc2ccccc2)CC(=O)NCc2ccccc2)cc1	·	·	14%	·
CCOC(=O)c1cnc2ccc(OCC)cc2c1NCc1ccccc1OC	85%	12µM*	0%	-13%
CN(C)C(=O)CCc1ccc2c3c([nH]c2c1)[C@]1(C)[C@@H](C(=O)N2CCOCC2)C[C@H](CC(=O)NCCC2=CCCCC2)C(=O)N1CC3	·	·	·	-7%
O=C(COc1cccc(Cl)c1)Nc1cc(S(=O)(=O)N2CCOCC2)ccc1N1CCOCC1	?	0%	-25%	3%
O=C(N[C@H]1C/C=C\C[C@@H](CC(=O)N(CCO)Cc2ccccc2)C(=O)NC[C@H](c2ccccc2)OC1=O)OCC1c2ccccc2-c2ccccc21	·	·	·	2%
Cc1cc(C(=O)O)c(=O)[nH]c1C	2.6µM*	35%	40%	1%
Clc1ccc(-c2noc(CN3CCCC3)n2)cc1	?	152%	0%	1%
Cc1cccc(C(=O)N2CCC(=O)N(C(COCc3cccc(C(F)(F)F)c3)Cc3ccccc3)CC2)c1 (stereo not drawn)	9.3µM*	?	-16%	-6%
NS(=O)(=O)c1cc(Cl)c(NC(=O)COC(=O)c2ccccn2)c(Cl)c1	-28%	-19%	-7%	9%
COc1ccc(CN2CCSCC2)c(C)c1C	8.3µM*	-2%	-17%	-3%
CCc1cccc(CC)c1NC(=O)CN(C)S(=O)(=O)c1ccc2c(c1)n(C)c(=O)c(=O)n2C	·	·	-1%	·
CN(C)CCSc1nc(N)c2c3c(sc2n1)CN(C)CC3	?	4.1µM*	-34%	6%
O=C(O)c1ccccc1Nc1ccc([N+](=O)[O-])cc1	?	41%	0%	-12%
CCOC(=O)c1cc(C)n(CC2CCC(C(=O)Nc3ccccc3OC)CC2)c1C (stereo not drawn)	·	·	3%	·
Cn1c(=O)n(CCc2ccccc2)c(=O)c2c1nc1n2CCCN1Cc1ccccc1	-26%	?	0%	-5%
CC(=O)Nc1ccc(S(=O)(=O)Nc2ccc(S(=O)(=O)Nc3nccs3)cc2)cc1	-3%	2%	5%	-1%
Cn1c(=O)c2c(nc(SCC(=O)NCc3ccc4c(c3)OCO4)n2Cc2ccc(Cl)cc2)n(C)c1=O	-10%	9.3µM*	-23%	-14%
Cc1cc(=O)n2[nH]c(-c3ccc(C(C)(C)C)cc3)cc2n1	4.7µM*	2.9µM*	13%	0%
C/C(=C\c1ccc(C)o1)C(=O)c1c(C)cc(C)[nH]c1=O	30%	-10%	18µM*	5%
COc1ccc(C(=O)NCC(c2ccccc2)N2CCCC2)cc1S(=O)(=O)N1CCOCC1 (stereo not drawn)	?	?	-30%	2%
CCOC(=O)C1CCN(c2c(N3CCCCCC3)c(=O)c2=O)CC1	10µM*	12%	-5%	3%
FC(F)(F)c1cc(C(F)(F)F)c2ccc(N3CCN(c4ccc(Cl)cc4)CC3)nc2n1	28%	36%	14%	2%
CC1(c2nnc(-c3ccncc3)o2)CC(c2ccc([N+](=O)[O-])cc2)=NO1 (stereo not drawn)	9%	76%	35µM*	1%
SMILES	Pf growth 96h	Pf growth 48h	Sm TGR inh	SARS PLP yeast
Cc1cccn2c(=O)c3cc(C(=O)NCc4ccc(F)cc4)c(=N)n(CC4CCCO4)c3nc12 (stereo not drawn)	2.9µM*	4.1µM*	-7%	-6%
O=C(Nc1ccccc1)Nc1cccc(C(F)(F)F)c1	63%	?	-13%	-5%
CCc1cc2c(-c3ccccc3)cc(=O)oc2cc1OC(C)C(=O)NCC1CCC(C(=O)O)CC1 (stereo not drawn)	9.3µM*	?	-3%	3%
O=C(CSc1nc2ccccc2s1)Nc1ccc(Cl)c(S(=O)(=O)N2CCOCC2)c1	4.7µM*	?	-7%	-23%
O=C1c2ccc(-c3ccc(F)cc3OCc3ccccc3)cc2S(=O)(=O)c2cccc(C(=O)N3CCN(c4ncc(Br)cn4)CC3)c21	·	·	·	1%
Cc1ccc(NC(=O)CSc2nc(-c3cccs3)cc(C(F)(F)F)n2)cc1C	·	·	16%	·
CCCc1cc(NCCCCO)n2c(nc3ccccc32)c1C#N	3.3µM*	9.3µM*	-22%	6%
O=c1cc(CCl)[nH]c2nc3ccccc3n12	45%	-1%	22µM*	-1%

Screens as filed in PubChem.
